Reference: ChEMBL document CHEMBL3988442, “University of Dundee, Small-Polar-MMV Screening Library” (2021)
For some assays here: Potency and affinity values are given separately.

Tests used:
Design in all cases: scale not given: direction of the effect not stated beside the values
[1] = molecular target: Protein translocase subunit SecA (Escherichia coli (strain K12)) (UniProt P10408); assay: Assay to Identify E. coli SecA ATPase Inhibitors; format: functional; conditions: 30 µM
[2] = molecular target: T1, Ubiquitin-activating enzyme e1, putative (Leishmania donovani (strain BPK282A1)) (UniProt E9BSI1); assay: Leishmania donovani Ubiquitin Activating Enzyme (LdE1); format: functional; conditions: 30 µM
T1 sequence (whole entry): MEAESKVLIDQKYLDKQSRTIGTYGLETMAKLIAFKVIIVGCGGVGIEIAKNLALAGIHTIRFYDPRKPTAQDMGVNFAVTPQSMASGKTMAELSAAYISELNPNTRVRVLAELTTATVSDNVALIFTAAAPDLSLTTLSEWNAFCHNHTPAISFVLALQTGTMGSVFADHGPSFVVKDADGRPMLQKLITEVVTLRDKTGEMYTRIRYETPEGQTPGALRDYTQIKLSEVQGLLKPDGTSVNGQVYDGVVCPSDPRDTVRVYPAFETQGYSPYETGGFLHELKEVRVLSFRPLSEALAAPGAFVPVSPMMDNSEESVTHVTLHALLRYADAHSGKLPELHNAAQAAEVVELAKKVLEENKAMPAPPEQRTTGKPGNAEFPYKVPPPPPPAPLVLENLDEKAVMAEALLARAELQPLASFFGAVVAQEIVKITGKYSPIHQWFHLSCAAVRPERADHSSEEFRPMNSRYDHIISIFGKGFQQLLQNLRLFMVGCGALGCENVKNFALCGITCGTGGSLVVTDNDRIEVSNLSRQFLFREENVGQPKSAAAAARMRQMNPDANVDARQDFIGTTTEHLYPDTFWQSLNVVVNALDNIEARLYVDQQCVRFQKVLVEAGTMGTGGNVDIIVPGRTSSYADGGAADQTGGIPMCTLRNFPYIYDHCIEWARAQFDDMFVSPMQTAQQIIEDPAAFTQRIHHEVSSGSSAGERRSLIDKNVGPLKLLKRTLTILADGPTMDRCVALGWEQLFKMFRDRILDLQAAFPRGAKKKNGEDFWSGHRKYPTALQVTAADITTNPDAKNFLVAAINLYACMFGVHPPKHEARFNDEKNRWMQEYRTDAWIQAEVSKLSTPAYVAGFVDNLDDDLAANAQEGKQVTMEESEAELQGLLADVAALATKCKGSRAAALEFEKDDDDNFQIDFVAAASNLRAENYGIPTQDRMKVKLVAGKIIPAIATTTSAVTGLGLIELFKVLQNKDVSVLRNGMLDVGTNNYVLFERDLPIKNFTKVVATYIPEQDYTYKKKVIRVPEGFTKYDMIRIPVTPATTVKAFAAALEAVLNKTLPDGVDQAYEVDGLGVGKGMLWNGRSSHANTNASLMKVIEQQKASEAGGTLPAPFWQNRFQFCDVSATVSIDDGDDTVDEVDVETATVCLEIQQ

[3] = molecular target: AMP-activated protein kinase, AMPK (Homo sapiens) (UniProt P54646+O43741+P54619+Q9UGJ0+Q9Y478+Q13131+Q9UGI9); assay: AMP-dependent Kinase enzyme assay. An in vitro enzyme assay that detects ADP turnover that is directly proportional to AMPK activity. This uses naive AMPK that is activated during the assay with MK-8722; format: functional; conditions: 30 µM
[4] = molecular target: Sialic acid-binding Ig-like lectin 9 (Homo sapiens) (UniProt Q9Y336); assay: Hs-Siglec9 ALPHAscreen SOP 20170721; conditions: 10 µM
Chain of Sialic acid-binding Ig-like lectin 9 (Homo sapiens) (Q9Y336 whole entry): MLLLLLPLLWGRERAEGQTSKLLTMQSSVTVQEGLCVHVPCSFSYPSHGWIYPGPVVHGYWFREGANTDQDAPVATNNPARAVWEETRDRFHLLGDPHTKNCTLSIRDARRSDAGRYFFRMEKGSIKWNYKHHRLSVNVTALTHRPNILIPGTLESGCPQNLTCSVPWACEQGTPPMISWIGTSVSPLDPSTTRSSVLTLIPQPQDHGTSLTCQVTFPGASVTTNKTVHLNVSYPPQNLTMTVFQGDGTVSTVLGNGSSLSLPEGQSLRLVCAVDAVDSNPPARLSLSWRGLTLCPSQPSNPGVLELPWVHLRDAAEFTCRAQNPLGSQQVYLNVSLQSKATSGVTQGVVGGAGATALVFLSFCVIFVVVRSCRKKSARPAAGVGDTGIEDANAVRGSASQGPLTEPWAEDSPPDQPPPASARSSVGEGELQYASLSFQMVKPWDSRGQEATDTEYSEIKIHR

Trypanosoma cruzi = assay: Trypanosoma cruzi phosphomannomutase and mannose-1-phosphate guanylyltransferase assay; format: functional; conditions: 10 µM
[5] = molecular target: T2, Arginase-2, mitochondrial (Homo sapiens) (UniProt P78540); assay: in vitro enzyme assay to detect the production of urea directly proportional to the activity of Arginase II; format: functional; conditions: 33.3 µM; note: in the data most compounds retested in dose-response had high values
T2 sequence (whole entry): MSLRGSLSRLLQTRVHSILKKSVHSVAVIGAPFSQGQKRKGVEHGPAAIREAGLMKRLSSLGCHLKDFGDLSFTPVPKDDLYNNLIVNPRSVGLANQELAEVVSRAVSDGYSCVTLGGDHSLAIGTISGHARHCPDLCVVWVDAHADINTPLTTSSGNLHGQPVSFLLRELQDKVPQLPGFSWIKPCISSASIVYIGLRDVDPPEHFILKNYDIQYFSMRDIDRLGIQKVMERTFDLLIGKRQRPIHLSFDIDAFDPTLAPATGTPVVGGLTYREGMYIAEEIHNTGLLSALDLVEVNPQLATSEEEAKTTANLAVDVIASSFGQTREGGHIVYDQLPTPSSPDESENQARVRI

[6] = molecular target: T3, Proteasome subunit beta (Trypanosoma cruzi) (UniProt O96673); assay: Trypanosoma cruzi proteasome chymotrypsin-like activity (TcProtChymo) assay.; note: in the data most compounds retested in dose-response had high values; format: functional; conditions: 9.37 µM
T3 sequence (whole entry): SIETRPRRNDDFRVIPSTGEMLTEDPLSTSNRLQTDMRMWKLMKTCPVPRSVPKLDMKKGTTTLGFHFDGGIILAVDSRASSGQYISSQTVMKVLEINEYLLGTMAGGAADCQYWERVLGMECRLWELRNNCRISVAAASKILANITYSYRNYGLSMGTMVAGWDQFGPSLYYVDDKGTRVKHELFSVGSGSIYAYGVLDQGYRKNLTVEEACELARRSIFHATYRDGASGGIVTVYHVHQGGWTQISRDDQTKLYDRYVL

Homo sapiens = species: Homo sapiens; assay: To identify inhibition of the IFN signalling (Jak-Stat) pathway via expression of an eGFP reporter gene under the control of an IFN-stimulated response element (ISRE) containing MxA promoter.; format: functional; conditions: 30 µM
[7] = molecular target: T4, Tyrosyl-tRNA synthetase, putative (Trypanosoma cruzi (strain CL Brener)) (UniProt Q4DSP6); assay: Trypanosoma cruzi tyrosyl tRNA synthetase (TcYRS) _High Tyrosine SOP; format: functional; conditions: 30 µM; note: in the data most compounds retested in dose-response had high values
T4 sequence (whole entry): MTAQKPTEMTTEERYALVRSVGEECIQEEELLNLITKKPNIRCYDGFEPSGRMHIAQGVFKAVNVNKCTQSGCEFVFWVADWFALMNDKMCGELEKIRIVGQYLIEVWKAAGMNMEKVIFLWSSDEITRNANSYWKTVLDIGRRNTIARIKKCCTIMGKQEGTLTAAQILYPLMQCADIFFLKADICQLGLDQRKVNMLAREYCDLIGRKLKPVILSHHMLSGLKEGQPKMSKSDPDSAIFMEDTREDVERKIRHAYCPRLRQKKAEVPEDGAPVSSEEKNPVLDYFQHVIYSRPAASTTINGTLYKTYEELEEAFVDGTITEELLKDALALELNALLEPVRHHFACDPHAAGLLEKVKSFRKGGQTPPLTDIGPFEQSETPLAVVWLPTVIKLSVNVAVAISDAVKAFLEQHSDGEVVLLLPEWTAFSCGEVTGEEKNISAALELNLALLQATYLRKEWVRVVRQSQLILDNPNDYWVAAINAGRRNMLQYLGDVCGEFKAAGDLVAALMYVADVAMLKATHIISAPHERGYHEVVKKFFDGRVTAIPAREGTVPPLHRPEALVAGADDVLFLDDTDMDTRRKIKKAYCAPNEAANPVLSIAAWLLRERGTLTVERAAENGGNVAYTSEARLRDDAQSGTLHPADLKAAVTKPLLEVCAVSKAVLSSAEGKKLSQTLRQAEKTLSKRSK

[8] = molecular target: T4, Tyrosyl-tRNA synthetase, putative (Trypanosoma cruzi (strain CL Brener)); assay: Trypanosoma cruzi tyrosyl tRNA synthetase (TcYRS) SOP; format: functional; conditions: 30 µM
[9] = molecular target: Chromo domain-containing protein 1 (Saccharomyces cerevisiae (strain ATCC 204508 / S288c) (Baker's yeast)) (UniProt P32657); assay: ScCHD-1 Enzyme Inhibition Assay; format: functional; conditions: 30 µM; note: in the data most compounds retested in dose-response had high values
Chain of Chromo domain-containing protein 1 (Saccharomyces cerevisiae (strain ATCC 204508 / S288c) (Baker's yeast)) (P32657 whole entry, the tested form may be a part): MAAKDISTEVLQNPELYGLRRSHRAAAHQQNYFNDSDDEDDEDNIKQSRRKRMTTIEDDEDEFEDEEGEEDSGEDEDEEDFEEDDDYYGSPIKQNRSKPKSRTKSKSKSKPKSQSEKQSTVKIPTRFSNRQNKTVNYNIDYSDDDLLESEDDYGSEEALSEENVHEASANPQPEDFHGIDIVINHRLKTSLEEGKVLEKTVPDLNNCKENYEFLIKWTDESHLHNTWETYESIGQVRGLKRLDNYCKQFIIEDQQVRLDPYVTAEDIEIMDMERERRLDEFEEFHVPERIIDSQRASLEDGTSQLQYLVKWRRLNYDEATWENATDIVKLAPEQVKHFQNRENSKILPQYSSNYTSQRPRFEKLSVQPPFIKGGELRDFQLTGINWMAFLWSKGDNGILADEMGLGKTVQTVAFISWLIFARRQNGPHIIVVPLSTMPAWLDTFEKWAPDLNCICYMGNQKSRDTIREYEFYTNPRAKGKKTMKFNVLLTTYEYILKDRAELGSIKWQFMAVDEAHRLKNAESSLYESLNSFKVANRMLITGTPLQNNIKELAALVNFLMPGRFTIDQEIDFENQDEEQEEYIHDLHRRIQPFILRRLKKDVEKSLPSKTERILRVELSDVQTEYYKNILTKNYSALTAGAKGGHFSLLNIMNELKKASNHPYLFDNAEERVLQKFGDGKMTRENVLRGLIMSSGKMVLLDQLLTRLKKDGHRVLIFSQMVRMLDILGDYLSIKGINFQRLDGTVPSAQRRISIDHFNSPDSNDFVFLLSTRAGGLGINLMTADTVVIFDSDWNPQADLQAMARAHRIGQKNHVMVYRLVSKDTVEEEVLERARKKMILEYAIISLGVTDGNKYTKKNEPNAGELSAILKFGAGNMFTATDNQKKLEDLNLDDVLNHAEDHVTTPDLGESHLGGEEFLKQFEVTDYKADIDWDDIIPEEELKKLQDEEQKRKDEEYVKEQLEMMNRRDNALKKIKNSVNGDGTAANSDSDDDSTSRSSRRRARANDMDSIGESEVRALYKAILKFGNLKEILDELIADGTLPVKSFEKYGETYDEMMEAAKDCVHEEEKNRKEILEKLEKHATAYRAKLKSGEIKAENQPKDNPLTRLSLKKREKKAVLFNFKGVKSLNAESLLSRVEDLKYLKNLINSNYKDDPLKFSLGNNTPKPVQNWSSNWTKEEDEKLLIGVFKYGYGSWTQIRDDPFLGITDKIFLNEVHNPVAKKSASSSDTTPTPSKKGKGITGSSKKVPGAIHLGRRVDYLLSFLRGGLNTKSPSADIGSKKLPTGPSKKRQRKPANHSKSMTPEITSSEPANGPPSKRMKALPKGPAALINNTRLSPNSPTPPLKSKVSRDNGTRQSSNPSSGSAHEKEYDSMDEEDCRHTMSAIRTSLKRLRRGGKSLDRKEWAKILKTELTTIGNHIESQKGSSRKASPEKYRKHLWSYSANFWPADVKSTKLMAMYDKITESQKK

Chain of Protein translocase subunit SecA (Escherichia coli (strain K12)) (P10408 whole entry): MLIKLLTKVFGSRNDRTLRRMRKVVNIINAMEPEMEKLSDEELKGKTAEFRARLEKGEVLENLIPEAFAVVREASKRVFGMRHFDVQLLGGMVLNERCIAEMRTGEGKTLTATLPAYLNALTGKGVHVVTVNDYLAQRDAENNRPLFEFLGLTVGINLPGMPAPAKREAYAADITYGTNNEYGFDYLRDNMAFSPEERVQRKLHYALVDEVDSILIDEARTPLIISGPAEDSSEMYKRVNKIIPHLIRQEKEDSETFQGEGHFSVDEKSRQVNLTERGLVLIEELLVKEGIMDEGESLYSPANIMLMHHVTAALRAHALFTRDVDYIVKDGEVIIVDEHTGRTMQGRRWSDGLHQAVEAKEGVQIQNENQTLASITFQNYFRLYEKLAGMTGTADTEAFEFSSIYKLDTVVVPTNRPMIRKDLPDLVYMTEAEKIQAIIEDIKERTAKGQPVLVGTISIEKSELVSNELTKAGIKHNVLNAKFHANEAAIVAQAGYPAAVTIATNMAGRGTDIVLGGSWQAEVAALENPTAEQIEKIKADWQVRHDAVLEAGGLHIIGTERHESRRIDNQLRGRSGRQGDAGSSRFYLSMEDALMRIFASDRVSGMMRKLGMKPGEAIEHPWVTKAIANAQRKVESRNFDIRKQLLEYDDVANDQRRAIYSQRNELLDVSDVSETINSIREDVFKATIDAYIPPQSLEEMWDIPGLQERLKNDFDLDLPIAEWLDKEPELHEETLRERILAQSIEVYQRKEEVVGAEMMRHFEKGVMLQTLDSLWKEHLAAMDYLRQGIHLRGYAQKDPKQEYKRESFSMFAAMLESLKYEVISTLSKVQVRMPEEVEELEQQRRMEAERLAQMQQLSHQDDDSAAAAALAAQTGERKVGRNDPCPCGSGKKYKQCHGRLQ

SMILES | Percent Effect [1] | Percent Effect [2] | Percent Effect [3] | Percent Effect [4] | Percent Effect (Trypanosoma cruzi) | Percent Effect [5] | Percent Effect [6] | Percent Effect (Homo sapiens) | Percent Effect [7] | Percent Effect [8] | Percent Effect [9]
CC(C)N1CC(C(=O)NCCOc2ccc3c(c2)OCO3)CC1=O (configuration not stated) | 0.716% | 21.1% | -0.48% | -5.15% | 3.64% | 2.16% | 12.1% | 4.59% | 8.37% | 23.5% | -9.09%
CC(=O)N(Cc1ncc(C(C)C)o1)C1CCN(Cc2nccn2C)C1 (configuration not stated) | -2.57% | 13.5% | -4.73% | 4.8% | 3.25% | -1.29% | 14.4% | -11.4% | 10.9% | 28.1% | -1.74%
CC(NC(=O)Cn1cccn1)c1cccnc1 (configuration not stated) | -4.41% | 8% | -4.08% | 11% | 8.67% | 6.25% | 1.92% | 10.3% | 3.83% | 13.6% | -3.89%
Cc1ccc(CC(=O)N2CCOC(c3nc(C(C)(C)C)n[nH]3)C2)cn1 (configuration not stated) | -3.58% | 12.5% | -9.66% | 13.3% | 4.76% | -0.442% | 7.72% | 2.71% | 3.16% | 5.13% | -2.81%
CSC(C)(C)CNC(=O)NC1CCN(C)CC1 | -2.43% | 5.33% | -2.46% | 7.43% | 3.21% | 15.6% | 0% | 21.1% | 4.92% | 6.17% | -2.97%
Cn1nc(CNC(=O)C2CCCC2)cc1C1CC1 | -6.17% | 10.4% | -2.49% | -7.84% | 5.23% | -0.645% | 2.79% | 6.93% | 0% | 16.7% | -8.08%
Cc1ccc(C(C)N(C)Cc2nc3c(cnn3C)c(=O)[nH]2)cc1 (configuration not stated) | 0.32% | 16.2% | -5.9% | 6.25% | 1.21% | 3.88% | 15.8% | 21.7% | 7.92% | 13.4% | -7.48%
CCc1nnc2n1CCN(Cc1csc(-c3ccsc3)n1)C2 | -1.79% | -6.94% | 1.22% | -3.25% | 0.68% | 0.883% | 13.5% | -14.4% | 4.21% | 2.56% | -0.47%
O=C(NCC1CC1)C1CN(C(=O)c2cccnc2)CC12CCOCC2 (configuration not stated) | -0.919% | 13% | 2.21% | 6.47% | -0.296% | -0.645% | 13.6% | 18.6% | 5.29% | 14.1% | -4.19%
Cc1n[nH]cc1CNc1ccc2c(c1)N(C(=O)OC(C)(C)C)CCC2 | -6.86% | 7.79% | -1.81% | 5.14% | 1.08% | -8.28% | 7.65% | 4.68% | 4.3% | 8.64% | 0.972%
CC1CN(C(=O)CN(Cc2ccccc2Br)C2CC2)CCO1 (configuration not stated) | -1.13% | 0% | 4.5% | 0.479% | 3.82% | -3.16% | -4.77% | 13.8% | 3.81% | 7.06% | -7.55%
CCOc1ccc(CC(CNC(=O)c2occc2C)C(N)=O)cc1 (configuration not stated) | -5.57% | 10.4% | -18.6% | -5.56% | -3.23% | 1.47% | 3.64% | 9.64% | 7.62% | 11.8% | -12.3%
COc1cccc(S(=O)(=O)NC(=O)COC2CCCC2)c1 | -1.91% | 20.8% | 2.89% | 10.4% | 2.06% | 2.85% | 10.6% | 3.15% | 8.74% | 24.4% | -6.86%
Cn1ncc2c(=O)[nH]c(N3CCN(C(=O)c4ccsc4)CC3)nc21 | -5.57% | 2.7% | 2.37% | -0.0131% | -6.32% | 17.2% | 3.24% | 25% | -1.48% | -11.1% | 1.01%
Cc1cnn(CCNCc2ccccc2OCc2cccnc2)c1 | -4.98% | -3.8% | 2.64% | 6.26% | -1.95% | 1.5% | 17% | 5.87% | 5.21% | 5.06% | -13%
CCOC(=O)c1sc2ccsc2c1CNC(=O)C(C)(C)C#N | -2.65% | 0% | 8.08% | 1.84% | 1.76% | -5.73% | -5.57% | 13.9% | 5.94% | 11% | 14.5%
Cc1nn(CCO)c(C)c1CNC1CCc2c(Cl)cccc21 (configuration not stated) | -3.63% | 8% | -5.26% | 16.9% | 8.67% | 46.9% | 0.174% | 8.33% | 1.64% | 8.64% | -14.3%
O=C([C@H]1C[C@@H]2CCN(C3CCOCC3)C[C@@H]2O1)N1CCOCC1 | 4.05% | 5.33% | -5.76% | 14.3% | -3.48% | -54.7% | 16.8% | -8.99% | 7.29% | 12.5% | -5.71%
CCn1cnnc1CNC(=O)NC(C)C(C)C (configuration not stated) | -4.76% | 13% | 3.19% | 7.03% | -4.68% | 0% | 12.5% | 22.8% | 2.91% | 7.32% | -1.46%
Cc1nn(C)c(C)c1C1CCCN1Cc1nc(-c2ccco2)no1 (configuration not stated) | -1.05% | 10.8% | -11.3% | 7.16% | 4.18% | -2.03% | 3.23% | 26.2% | 10.9% | 23.2% | -7.01%
CC(C)C(=O)NCc1cccc(N2CCCCC2=O)c1 | -6.2% | 18.2% | -3.27% | -10.4% | 5.78% | 1.05% | 11.7% | 0.702% | 3.81% | 21.2% | -12.3%
CNc1cncc(C2CCCN2C(=O)c2ccc3oc(=O)n(C)c3c2)n1 (configuration not stated) | -2.39% | 14.9% | 8.4% | -7.77% | 3.36% | 0.696% | 9.36% | -8.91% | 5.38% | 3.9% | -16.2%
